The results in this text go back to PubChem BioAssay (NCI).

The panel holds about 83,000 compounds, 20% with a hit somewhere; the sample as a whole holds those more often.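 Assay: single dose, 48 h. Readout: percent growth (0 = no net growth; negative = cell death). Active: <10.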 A number with no mark means an inactive call. Active and inactive are the calls of the source.

Test in all cases: NCI-60 one-dose screen, 48 h (100 = growth as untreated, 0 = no growth, -100 = all killed)
Common to all, as to conditions: 10 µM unless noted

The subject of experiment [1] is HCT-15 colon.
Experiment [2] relates to HT29 colon.
The test system of experiment [3] is SNB-75 CNS.
Experiment [4] concerns SNB-19 CNS.
Experiment [5] has as its system U251 CNS.
The subject of experiment [6] is PC-3 prostate.
In experiment [7] the test system is SK-MEL-5 melanoma.
In experiment [8] the test system is UACC-62 melanoma.
In experiment [9] the test system is LOX IMVI melanoma.
Experiment [10] has as its system SK-MEL-28 melanoma.

As to `CCOC(=O)c1[nH]c2cc(Cl)ccc2c1[C@@H](C(=O)NC(C)(C)C)N(CC)C(=O)CCCCC#Cc1cccc2c1CN(C1CCC(=O)NC1=O)C2=O` (stereo not given in full), the growth is -2.23% (active) in experiment [1]; 8.65% (active) in [2]; 0.961% (active) in experiment [3]; 28.2% in experiment [4]; 27.8% in [5]; 11.7% in experiment [6]. The growth in experiment [7] was -53.4% (active); in experiment [8] it was 27.2%; in experiment [9], 8.52% (active); in [10] it was 29.6%.

For `Cc1cc(=O)oc2c1ccc1oc(C(=O)c3ccccc3)c(C)c12`, the growth in [1] was 64%; in experiment [2], 51.8%; in experiment [3], 103%; in [4] it was 103%; in experiment [5], 83.9%; in experiment [6], 86.4%. Also, the growth in [7] is 84.3%; in experiment [8] it was 80.8%; in [9], 80.5%; in experiment [10], 105%.

On to `O=C(Nc1ccccc1)Oc1cccc2cccnc12`, for which the growth was 74.5% in experiment [1]; 28.5% in experiment [2]; 83% in experiment [3]; 99.3% in experiment [4]; 70.5% in experiment [5]; 70.1% in [6]. The growth in experiment [7] is 96.9%; in experiment [8], 108%; in experiment [9], 61%; in experiment [10], 97.6%.

Consider `Clc1ccc(Nc2nc(Nc3ccccc3)nc(Nc3ccc(-c4cc(-c5ccc(Cl)cc5)on4)cc3)n2)cc1`, for which the growth was 43.1% in [1]; -2.96% (active) in experiment [2]; 16.6% in experiment [3]; 76.7% in [4]; 48.5% in experiment [5]; 46.1% in [6]. In addition, the growth is 86% in [7], 53.3% in [8], 32.5% in experiment [9] and 77.7% in experiment [10].

Take `CCN1CCN(c2ccc(Nc3ncc4ccc5ncn(C(C)C)c5c4n3)nc2)CC1`: the growth in experiment [1] is -0.238% (active); in experiment [2] it was 5.37% (active); in experiment [3], -66% (active); in experiment [4], 9.26% (active); in experiment [5], 14.1%; in experiment [6] it was 7.15% (active). Moreover, the growth in experiment [7] is -8.75% (active); in [8] it was -17% (active); in [9] it was -33.3% (active); in experiment [10] it was -13.7% (active).

For the compound `c1ccc2cc(-c3n(Cc4ccc5ccccc5n4)c4ccccc4[n+]3Cc3ccc4ccccc4n3)ccc2c1`, the growth in experiment [1] was 18.8%; in experiment [2], -31.7% (active); in experiment [3], -32.8% (active); in experiment [4], 6.22% (active); in experiment [5], -7.46% (active); in [6] it was 0.461% (active). For the same compound, the growth in experiment [7] is -96% (active); in experiment [8] it was -60.6% (active); in [9], -85.8% (active); in experiment [10], -24.2% (active).

Turning to `CCCCCCCC/C=C\CCCCCCCCOc1cccc(CC(=O)NCC[N+](C)(C)C)c1`, the growth was 91.7% in experiment [1]; 48.3% in experiment [2]; 59.1% in experiment [3]; 60.1% in [4]; 46.2% in experiment [5]; 36.4% in experiment [6]. In addition, the growth in experiment [7] was 90.8%; in [8], 80.8%; in [9], 89%; in [10] it was 99.6%.

`COc1cc(/C=C2\C(=O)N(c3c(Cl)cccc3Cl)c3ccccc32)cc(OC)c1O`: the growth was 30.7% in experiment [1]; 22.6% in experiment [2]; 61.7% in experiment [3]; 52.4% in [4]; 22.4% in experiment [5]; 15.2% in experiment [6]. Besides, the growth in [7] was 32.3%; in [8], 47.5%; in experiment [9] it was 2.06% (active); in experiment [10] it was 58.8%.

Regarding `COc1ccc(C2=NOC(CC(=O)N(CCO)CCO)C2)cc1OC1CCCC1` (stereo not given), the growth is 98.6% in experiment [1]; 110% in experiment [2]; 86.5% in [3]; 97% in experiment [4]; 97.5% in experiment [5]; 95.5% in experiment [6]. Further, the growth was 94.1% in experiment [7], 100% in [8], 103% in [9] and 119% in [10].

With `O=c1oc2ccccc2cc1-c1csc(N=Nc2c(O)[nH]c3ccc(Cl)cc23)n1`, the growth is 99.5% in experiment [1]; 101% in experiment [2]; 93.3% in experiment [3]; 99.2% in [4]; 94.6% in [5]; 100% in [6]. Moreover, the growth in [7] was 104%; in experiment [8] it was 98.2%; in [9] it was 97.7%; in [10], 103%.

As for `CC(=O)OC[C@H](O)[C@@]1(O)CC[C@H]2[C@@H]3CCC4=CC(=O)CC[C@]4(C)[C@H]3[C@@H](O)C[C@@]21C`, the growth is 105% in [1]; 101% in experiment [2]; 117% in experiment [3]; 109% in [4]; 111% in experiment [5]; 95.4% in experiment [6]. The growth is 101% in experiment [7], 104% in experiment [8], 103% in experiment [9] and 114% in experiment [10].

With `C=C(C)COC(=O)c1ccccc1C(=O)OCC1(C)CO1` (stereo not given), the growth in experiment [1] is 107%; in [2] it was 107%; in experiment [3], 92.9%; in [4] it was 101%; in [5], 102%; in experiment [6], 104%. In addition, the growth was 105% in experiment [7], 92.8% in experiment [8], 84.5% in experiment [9] and 117% in experiment [10].

Take `COc1cc(/C=C/c2cc(/C=C/c3ccc(O)c(OC)c3)n(-c3ccccc3)n2)ccc1O`: the growth was -3.38% (active) in experiment [1]; -52.4% (active) in [2]; -53.2% (active) in experiment [3]; 1.18% (active) in experiment [4]; 1.47% (active) in [5]; -33.1% (active) in experiment [6]. Moreover, the growth in experiment [7] is -86.5% (active); in experiment [8] it was -84.4% (active); in experiment [9] it was -37.1% (active); in [10], -6.73% (active).

`CCCCCn1c(=N)n(CC(O)COc2cccc(C)c2)c2ccccc21` (stereo not given): the growth in [1] was 11.1%; in [2], 72.7%; in [3] it was 2.13% (active); in [4], 20%; in experiment [5] it was 1.64% (active); in [6] it was 7.46% (active). The growth in [7] is -73.3% (active); in experiment [8], 25.7%; in experiment [9] it was 13.7%; in experiment [10], 31.2%.

On to `CCN1C(=O)C2(Nc3ccccc3S2)c2cc(C)ccc21` (stereo not given), for which the growth in experiment [1] is 101%; in experiment [2], 107%; in experiment [3], 76.2%; in experiment [4] it was 107%; in [5], 97.5%; in [6], 89%. The growth in experiment [7] is 95.1%; in experiment [8], 102%; in experiment [9], 103%; in experiment [10], 105%.

Turning to `CCCCC/C=C\C/C=C/CCCCCCCCNC(=O)Nc1ccc([N+](=O)[O-])cc1`, the growth was 78% in experiment [1]; 60.7% in experiment [2]; 103% in experiment [3]; 89.6% in experiment [4]; 51.3% in [5]; 16.3% in experiment [6]. In addition, the growth is 103% in [7], 68.4% in experiment [8], 17.4% in experiment [9] and 106% in experiment [10].

In the case of `CCCN1CCN(c2ccc3nc(-c4ccc5nc(-c6ccc(C(F)(F)F)cc6)[nH]c5c4)[nH]c3c2)CC1`, the growth in experiment [1] is -55.1% (active); in experiment [2], -44% (active); in experiment [3], 32.5%; in experiment [4] it was -93.8% (active); in experiment [5] it was -82.2% (active); in experiment [6], -68% (active). Also, the growth in [7] is 37.2%; in [8], 72.9%; in experiment [9], -92.9% (active); in experiment [10], -94.6% (active).

Regarding `CCCCC(O)Cn1ncc(C(=O)OCC)c1NC(=O)NCc1ccccc1C(F)(F)F` (stereo not given), the growth in experiment [1] was 98%; in [2] it was 107%; in experiment [3] it was 92.6%; in experiment [4], 94.4%; in [5], 95.3%; in [6] it was 86.6%. For the same compound, the growth is 95.9% in experiment [7], 87.6% in experiment [8], 98.4% in experiment [9] and 111% in experiment [10].

As to `Cn1cc(C(=O)NCCC(=N)N)cc1NC(=O)CN=C(N)N`, the growth in experiment [1] is 111%; in experiment [2], 107%; in experiment [3], 88.9%; in [4], 101%; in experiment [5], 98%; in experiment [6], 92.5%. In addition, the growth was 101% in experiment [7], 98% in [8], 97.5% in [9] and 92.6% in experiment [10].

`COc1cc(/C=N/NC(=O)c2cnn3c2NC(c2ccccc2)C3)cc(OC)c1OC` (stereo not given): the growth in [1] was 37.7%; in experiment [2], 20.5%; in experiment [3] it was 52.4%; in experiment [4], 66.2%; in [5], 66.9%; in experiment [6] it was 56.2%. The growth in experiment [7] was 50.4%; in [8], 57.4%; in [9] it was 61.3%; in experiment [10], 70.4%.

Consider `CCCCCCCCCCCCCCCC[N+]1(C)CCOCC1`, for which the growth is 40.4% in experiment [1]; 1.36% (active) in [2]; 11.7% in experiment [3]; -29.1% (active) in experiment [4]; -84.8% (active) in experiment [5]; -52% (active) in experiment [6]. In addition, the growth in experiment [7] was 40%; in [8] it was 46.9%; in experiment [9], -79% (active); in [10], 86%.

For `c1ccc(-c2n(Cc3ccc4ccccc4n3)c3ccccc3[n+]2Cc2ccc3ccccc3n2)cc1`, the growth was 47.9% in experiment [1]; 0.506% (active) in experiment [2]; -21.5% (active) in [3]; 10.6% in [4]; 12.1% in experiment [5]; 5.27% (active) in experiment [6]. For the same compound, the growth in experiment [7] was -95.9% (active); in [8] it was -45% (active); in [9], -75.8% (active); in [10], -4.75% (active).

Take `CCC(C)Oc1cc(/C=N/NC(=O)c2cnn3c2NC(c2ccccc2)C3)ccc1OC` (stereo not given): the growth in experiment [1] was 23.9%; in [2], 15%; in [3], -12.2% (active); in experiment [4], 38.6%; in experiment [5], 34.8%; in experiment [6], 25.3%. In addition, the growth is 21.2% in [7], 36% in experiment [8], 26.1% in experiment [9] and 59.1% in [10].

`FC(F)(F)Oc1ccc2c(c1)C[C@H]1C[C@@H](c3ccoc3)N2O1`: the growth in [1] is 95.1%; in experiment [2], 99.9%; in experiment [3] it was 99.5%; in experiment [4], 105%; in experiment [5] it was 94.5%; in [6], 92.8%. For the same compound, the growth is 115% in [7], 98.8% in experiment [8], 91.8% in experiment [9] and 108% in experiment [10].

As for `Clc1ccc(C2=NN(c3ccccc3)[C@H](c3cn(-c4ccccc4)nc3-c3ccccc3)C2)cc1`, the growth was 103% in experiment [1]; 94.6% in [2]; 97% in [3]; 103% in experiment [4]; 93.1% in experiment [5]; 93.9% in [6]. For the same compound, the growth in [7] is 114%; in experiment [8], 107%; in [9], 96.4%; in experiment [10], 110%.
